# Assay results reported in the supplement of paper PMC8728848.
# This is one part of a sample in which the strongest signals are shown more often than they occur.
# Assays:
# Assay in all cases: glycan array binding signal (z-score within array); higher = stronger binding
# Details in all cases: glycan notation: IUPAC condensed, linker removed
# [1] = molecular target: Gal(b1-4)GlcNAc(b1-3)[GlcNAc(b1-6)]Gal(b1-4)GlcNAc
# Outline: (§1)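 Glycan array binding is given as a within-array Z-score, which can be read as non-binding when negative. The arrays, 3228 of them, came from the Consortium for Functional Glycomics database and were retained only where the protein sequence was available. Z-scores were averaged across arrays of the same protein sequence at different concentrations or buffers and across linkers.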
# [2] = molecular target: Gal6S(b1-4)Glc6S
# Outline: as §1
# [3] = molecular target: Glc(a1-6)Glc(a1-6)Glc
# Outline: as §1
# [4] = molecular target: GlcNAc(a1-4)Gal(b1-4)GlcNAc(b1-3)Gal(b1-4)GlcNAc
# Outline: as §1
# [5] = molecular target: GlcNAc(b1-2)Man(a1-3)[GlcNAc(b1-4)][GlcNAc(b1-2)Man(a1-6)]Man(b1-4)GlcNAc(b1-4)GlcNAc
# Outline: as §1
# [6] = molecular target: GlcNAc(b1-3)Gal(b1-4)GlcNAc(b1-3)Gal(b1-4)GlcNAc(b1-2)[GlcNAc(b1-3)Gal(b1-4)GlcNAc(b1-3)Gal(b1-4)GlcNAc(b1-6)]Man(a1-6)[GlcNAc(b1-3)Gal(b1-4)GlcNAc(b1-3)Gal(b1-4)GlcNAc(b1-2)Man(a1-3)]Man(b1-4)GlcNAc(b1-4)[Fuc(a1-6)]GlcNAc
# Outline: as §1
# [7] = molecular target: GlcNAc(b1-3)Gal(b1-4)GlcNAc(b1-3)Gal(b1-4)GlcNAc(b1-3)Gal(b1-4)GlcNAc(b1-3)Gal(b1-4)GlcNAc(b1-2)Man(a1-3)[GlcNAc(b1-3)Gal(b1-4)GlcNAc(b1-3)Gal(b1-4)GlcNAc(b1-3)Gal(b1-4)GlcNAc(b1-3)Gal(b1-4)GlcNAc(b1-2)Man(a1-6)]Man(b1-4)GlcNAc(b1-4)[Fuc(a1-6)]GlcNAc
# Outline: as §1
# [8] = molecular target: GlcNAc(b1-3)Gal(b1-4)GlcNAc(b1-3)Gal(b1-4)GlcNAc(b1-3)Gal(b1-4)GlcNAc(b1-3)Gal(b1-4)GlcNAc(b1-2)[GlcNAc(b1-3)Gal(b1-4)GlcNAc(b1-3)Gal(b1-4)GlcNAc(b1-3)Gal(b1-4)GlcNAc(b1-3)Gal(b1-4)GlcNAc(b1-6)]Man(a1-6)[GlcNAc(b1-3)Gal(b1-4)GlcNAc(b1-3)Gal(b1-4)GlcNAc(b1-3)Gal(b1-4)GlcNAc(b1-3)Gal(b1-4)GlcNAc(b1-2)Man(a1-3)]Man(b1-4)GlcNAc(b1-4)[Fuc(a1-6)]GlcNAc
# Outline: as §1
# [9] = molecular target: Kdn(a2-3)Gal(b1-4)GlcNAc
# Outline: as §1
# [10] = molecular target: Neu5Ac(a2-3)Gal
# Outline: as §1
# [11] = molecular target: Neu5Ac(a2-3)Gal(b1-3)GlcNAc(b1-2)Man
# Outline: as §1
# [12] = molecular target: Neu5Ac(a2-3)Gal(b1-3)[Fuc(a1-4)]GlcNAc(b1-3)Gal(b1-4)[Fuc(a1-3)]GlcNAc
# Outline: as §1
# [13] = molecular target: Neu5Ac(a2-3)Gal(b1-3)[Neu5Ac(a2-6)]GalNAc
# Outline: as §1
# [14] = molecular target: Neu5Ac(a2-3)Gal(b1-4)GlcNAc(b1-3)Gal(b1-4)GlcNAc(b1-3)Gal(b1-4)GlcNAc(b1-2)Man(a1-3)[Neu5Ac(a2-3)Gal(b1-4)GlcNAc(b1-3)Gal(b1-4)GlcNAc(b1-3)Gal(b1-4)GlcNAc(b1-2)Man(a1-6)]GalNAc
# Outline: as §1
# [15] = molecular target: Neu5Ac(a2-3)Gal(b1-4)GlcNAc(b1-3)Gal(b1-4)[Fuc(a1-3)]GlcNAc
# Outline: as §1
# [16] = molecular target: Neu5Ac(a2-3)Gal(b1-4)GlcNAc(b1-6)[Neu5Ac(a2-3)Gal(b1-3)]GalNAc
# Outline: as §1
# [17] = molecular target: Neu5Ac(a2-3)Gal(b1-4)[Fuc(a1-3)]GlcNAc(b1-3)GalNAc
# Outline: as §1
# [18] = molecular target: Neu5Ac(a2-3)Gal(b1-4)[Fuc(a1-3)]GlcNAc(b1-6)[Gal(b1-3)]GalNAc
# Outline: as §1
# [19] = molecular target: Neu5Ac(a2-3)[GalNAc(b1-4)]Gal(b1-4)Glc
# Outline: as §1
# [20] = molecular target: Neu5Ac(a2-6)Gal(b1-4)GlcNAc(b1-2)Man(a1-3)[Neu5Ac(a2-6)Gal(b1-4)GlcNAc(b1-2)Man(a1-6)]Man(b1-4)GlcNAc(b1-4)[Fuc(a1-6)]GlcNAc
# Outline: as §1
# [21] = molecular target: Neu5Ac(a2-6)Gal(b1-4)GlcNAc(b1-3)Gal(b1-4)GlcNAc(b1-3)Gal(b1-4)GlcNAc(b1-2)Man(a1-3)[Neu5Ac(a2-6)Gal(b1-4)GlcNAc(b1-3)Gal(b1-4)GlcNAc(b1-3)Gal(b1-4)GlcNAc(b1-2)Man(a1-6)]GalNAc
# Outline: as §1
# [22] = molecular target: Neu5Ac(a2-6)Gal(b1-4)GlcNAc(b1-3)Gal(b1-4)GlcNAc(b1-3)[Neu5Ac(a2-6)Gal(b1-4)GlcNAc(b1-3)Gal(b1-4)GlcNAc(b1-6)]GalNAc
# Outline: as §1
# [23] = molecular target: Neu5Ac(a2-8)Neu5Gc(a2-3)Gal(b1-4)GlcNAc
# Outline: as §1
# [24] = molecular target: Neu5Gc(a2-3)Gal(b1-4)[Fuc(a1-3)]GlcNAc
# Outline: as §1
binder,measurement,setting,value
PX9961T-pdi-555-33-555 (Parabacteroides distasonis) (protein) FDEETAFQSPTLVYVNTVASLYNNMFKIMGNDRHVYDLNTFSSDEAMLPCRIGDWEDGGLWQNIFLHRWGTMNDLTKNSWDFLYEQIGKCNQSVDKLQAFAEEQPDVEYFKVYLEEVRAVRAFFYYELLDLFARVPLVTSSTTPMSEVKQSERSVVFNFVRSELEEALPYLSDNRSNQKGEYYGRITKPVAYMILAKLALNAEVYADDNWTDGNRPAGKNIKFTVDGKEMNAWEATIAYVDKLEALGYKLQGNFSENFAVANETSVENIFTVPMDPVAYPDAKDYNLVRTRHYDHATAYGQSGWNGSCATVKAMNVFKFGTADEDPRCKLTYFTGEVTGPDGKTIYTEWDGQKVPLKYEPNAPKVYMDASDGLLVKTAGARMAKYEFDQNAQDGGNLHGNDCVIFRFADALLMKAEAKIRLGQNGDDEVNQVRNRVGAKPLQNVTLDTLLDERMLELAWEGVRRQDLIRFGKFTEATVDRYVGVKHFASSLDYQEDKTGYTTVFSIYADILSLNPNLTQNPGY,glycan array binding signal (z-score),[1],-0.222
same,glycan array binding signal (z-score),[2],-0.372
same,glycan array binding signal (z-score),[3],0.357
same,glycan array binding signal (z-score),[4],-0.402
same,glycan array binding signal (z-score),[5],-0.416
same,glycan array binding signal (z-score),[6],-0.298
same,glycan array binding signal (z-score),[7],0.229
same,glycan array binding signal (z-score),[8],-0.523
same,glycan array binding signal (z-score),[9],-0.683
same,glycan array binding signal (z-score),[10],-0.213
same,glycan array binding signal (z-score),[11],-0.451
same,glycan array binding signal (z-score),[12],-0.031
same,glycan array binding signal (z-score),[13],-0.194
same,glycan array binding signal (z-score),[14],1.63
same,glycan array binding signal (z-score),[15],-0.528
same,glycan array binding signal (z-score),[16],1.08
same,glycan array binding signal (z-score),[17],1.68
same,glycan array binding signal (z-score),[18],-0.177
same,glycan array binding signal (z-score),[19],1.56
same,glycan array binding signal (z-score),[20],-0.612
same,glycan array binding signal (z-score),[21],0.737
same,glycan array binding signal (z-score),[22],1.82
same,glycan array binding signal (z-score),[23],20.7
same,glycan array binding signal (z-score),[24],0.358
